Screening results from PubChem.
Measles inh = inhibitors of measles virus growth in infected cells. infected Vero cells, GFP fluorescence, 64 h; hits give low values. z-score (no concentration beside the values). 0.1% of 33,000 active; in the data active means z-score below about -3
Active calls of the source: *. The full list was thinned out, with hits kept by preference.

SMILES | Measles inh
CCOC(=O)C1C(=O)C=C(c2cccs2)CC1c1cc(OC)ccc1OC (stereo unspecified) | 1.2
CCOc1ccc(CNC(=O)C2CCC(=O)N2C2CCCCC2)cc1OC (stereo unspecified) | 1.1
CC(=O)Oc1c(Sc2ccc(Cl)cc2)c(C)nn1-c1ccccc1 | 1.5
COc1ccc(Cc2nc(C)cc(Cl)n2)cc1Cl | -3.8*
CC(C)c1ccc(NC(=O)c2cc(-c3cccs3)nc3ccccc23)cc1 | -0.09
CCOc1ccccc1NC(=O)CN1C(=O)C2C3C=CC(C3)C2C1=O (stereo unspecified) | 1.3
COc1ccccc1NC(=O)C1=C(C)Nc2ncnn2C1c1cc(Br)ccc1OC (stereo unspecified) | 0.35
CCOc1ccc(C(=O)Oc2cccc3cccnc23)cc1Br | -3.5*
N#Cc1c(C(F)(F)F)cc(-c2cccs2)nc1SCC(O)CN1CCSCC1 (stereo unspecified) | 0.24
CC(C)OC(=O)c1c(NC(=O)c2ccc(Cl)c([N+](=O)[O-])c2)sc2c1CCCC2 | -3.8*
O=C(Nc1cccc(-c2nc3ccccc3s2)c1)c1ccc(Br)o1 | -4.2*
CC1CCN(S(=O)(=O)N2CCC(C(=O)NCc3ccccn3)CC2)CC1 | 0.27
Cc1nnc2c3c(-c4ccc(C(C)C)cc4)csc3ncn12 | -1.1
O=C1CC(c2ccc(OC(F)(F)F)cc2)c2ccc3ccccc3c2N1 (stereo unspecified) | 0.78
CS(=O)(=O)n1c(SCC(=O)c2ccc(Cl)cc2)nc2ccccc21 | -0.7
COc1cc(OC)cc(-n2c(=O)c3sccc3n(Cc3cc(C)ccc3C)c2=O)c1 | -0.64
CC(C)CCC1=NN(C(=O)c2cccc(Br)c2)C(O)(C(F)(F)F)C1 (stereo unspecified) | 0.64
COc1ccc(C(=O)Oc2cccc3cccnc23)cc1OC | -0.37
CC(C)Oc1ccc(-c2cc(C(=O)O)c3cc(Br)ccc3n2)cc1 | -0.07
O=C(O)c1ccc(N2C(=O)C3C4C=CC(C4)C3C2=O)cc1 (stereo unspecified) | 0.84
COCCCNC(=O)C(=O)NCC1CCCO1 (stereo unspecified) | 1.1
CCCCOCCOC(=O)c1cc(-c2ccccc2)nc2ccc(C)cc12 | -0.3
FC(F)(F)c1c(Cl)nc(N2CCCCCC2)c(Cl)c1Cl | 1.5
CSc1nnc2c(n1)OC(c1ccc(OC(C)=O)c(Br)c1)N(C(C)=O)c1ccccc1-2 (stereo unspecified) | 0.18
COc1ccc(OC(=O)c2ccc(N3C(=O)C4C5CCC(C5)C4C3=O)cc2)cc1 (stereo unspecified) | 0.48
SMILES | Measles inh
OCCCc1nc2n(n1)C(c1ccccc1Cl)C=C(c1ccccc1)N2 (stereo unspecified) | -0.25
CCc1ccccc1NC(=O)Cn1nc(-c2ccc(OC)cc2)ccc1=O | 0.69
Cc1cc(C)c(C(=O)CC2(O)C(=O)Nc3ccccc32)c(C)c1 (stereo unspecified) | -0.13
c1ccc(-c2cn3c4ccccc4n(CCN4CCCCC4)c3n2)cc1 | -3.1*
CC(C)(C)n1nc2c(c1NC(=O)c1ccc3c(c1)OCO3)CS(=O)(=O)C2 | 0.82
CCCCc1ccc(-n2nc3ccc(N)cc3n2)cc1 | 1.3
Cc1cn2c3ccccc3n(CCN3CCCCC3)c2n1 | -0.96
CCCOC(=O)c1cc(-c2ccc(OC)cc2)nc2ccc(Br)cc12 | 0.32
O=C(CSc1nc2ccsc2c(=O)n1-c1ccccc1)NCC1CCCO1 (stereo unspecified) | -1.1
Cc1ccc(OCC(=O)Nc2ccc(S(=O)(=O)N3CCCCC3)cc2)c(Br)c1 | -0.4
COc1cc(NC(C)=O)ccc1NC(=O)c1ccco1 | -0.79
O=C(NCCn1cc(SCc2ccc([N+](=O)[O-])cc2)c2ccccc21)c1cccs1 | 0.27
COc1ccccc1NC(=O)c1cccc([N+](=O)[O-])c1 | -0.86
NS(=O)(=O)c1ccc(CCNC(=O)C2CCCN(S(=O)(=O)c3cccc4nsnc34)C2)cc1 (stereo unspecified) | -0.81
O=C(Nc1cccnc1)c1cc(-c2cccs2)nc2ccccc12 | 0.73
N#Cc1ccc(N2C(=O)C3C4C=CC(C4)C3C2=O)cc1 (stereo unspecified) | 0.54
CC1=C(C(=O)Nc2ccc(C)cc2C)C(c2cccc(Br)c2)n2ncnc2N1 (stereo unspecified) | -0.35
Cc1cc(N2CCN(C)CC2)nc2ccc(NC(=O)Cc3cccc(C(F)(F)F)c3)cc12 | -3.1*
COc1nc(Cl)cc(C)c1C(=O)NCc1ccc(Cl)cc1 | -0.85
O=C(Nc1cccc(Cl)c1)c1nn(-c2ccc(Cl)cc2)c(=O)c2ccccc12 | 2.4
CCOC(=O)c1c(C)n(-c2ccccc2)c2c1cc(OC(=O)c1ccco1)c1ccccc12 | -0.27
COCCn1c(=O)[nH]c2cc(C(=O)NC3CCN(Cc4ccccc4)CC3)ccc2c1=O | -1.4
COc1ccc(-c2cc(=O)[nH]c(Sc3c(-c4ccccc4)c4cc(Cl)ccc4[nH]c3=O)n2)cc1 | -3.3*
COc1ccc(-n2cccc2)cc1 | 1
O=C(NC1CCCCC1)c1ccccc1C(=O)NC1CCCCC1 | -0.39
SMILES | Measles inh
COc1ccc(N2C(=O)c3ccc(C(=O)OCC(=O)c4cccc([N+](=O)[O-])c4)cc3C2=O)cc1 | -5*
CC(NC(=O)C1(O)c2ccccc2NC(=O)N1c1ccccc1)c1ccccc1 (stereo unspecified) | -0.35
CS(=O)(=O)Nc1cc(-c2nnc(Nc3ccc(O)cc3)c3ccccc23)ccc1N1CCOCC1 | -0.5
CCCCOC(=O)c1ccccc1N1C(=O)C2C3CCC(C3)C2C1=O (stereo unspecified) | -0.03
Cc1cccc2c(C(=O)O)cc(-c3ccccc3)nc12 | 0.87
CCC(=O)Nc1nc(C)c(-c2csc(Nc3ccc(O)cc3)n2)s1 | -0.29
COc1ccccc1-c1csc(NC(=O)c2cc(-c3ccccc3)nc3ccccc23)n1 | -0.99
Cc1ccc(NC(=O)Cc2[nH]c3ccccc3c2Sc2ccccc2)cc1 | -1.2
CCCCc1ccc(NC(=O)c2cnc3n(c2=O)CCS3)cc1 | -0.04
O=C(Cc1ccccc1)Oc1ccc(N2C(=O)C3C4CCC(C4)C3C2=O)cc1 (stereo unspecified) | -6.4*
O=C(Nc1ccc(Cl)c(-c2nc3cc(Cl)ccc3o2)c1)c1ccc([N+](=O)[O-])o1 | -0.78
CCN(CC)C(=O)c1ccc2c(=O)n(-c3cc(OC)ccc3OC)c(=S)[nH]c2c1 | -5.5*
CCOc1ccc(C2C(N3C(=O)c4ccc([N+](=O)[O-])cc4C3=O)C(=O)N2c2ccc(Br)c(C)c2)cc1 (stereo unspecified) | 0.34
CCCc1cc(=O)[nH]c(SCC(=O)Nc2ncccn2)n1 | -1.5
COc1ccc(Cc2c(Cl)ncnc2Cl)cc1 | -0.43
CCN(Cc1ccccc1)S(=O)(=O)c1cc(Br)cc2c1N(C(C)=O)CC2 | -5.6*
Cc1cc(Cl)ccc1OCCCC(=O)N1CCN(Cc2ccc3c(c2)OCO3)CC1 | -0.71
CCOc1ccc(NC(=O)CC23CC4CC(CC(C4)C2)C3)cc1 | -0.82
COc1ccc(Cl)cc1NC(=O)CSc1nc2c(c(=O)n1Cc1ccccc1)SC(C)C2 (stereo unspecified) | -0.39
Clc1ccc2nc3c(c(Nc4ccc5c(c4)OCO5)c2c1)CCCC3 | -1.7
c1ccc2cc3n[nH]nc3cc2c1 | -1.4
CCOC(=O)C(=O)Nc1ccc(C(C)(C)C)cc1 | -0.19
CCN(CC)S(=O)(=O)c1ccc(C(=O)Nc2sc3c(c2C(N)=O)CC(C)CC3)cc1 (stereo unspecified) | 1.3
O=C(c1ccc(N2CCCC2=O)cc1)N1CCCCC1 | 2
COCc1nc2ccccc2n1CCOc1ccccc1C | -3.4*
CCN1CCN(c2cc(C)c3cc(NC(=O)Cc4cccc(C)c4)ccc3n2)CC1 | -1.5
O=C(Nc1cccc(-c2nc3ccccc3s2)c1)c1cccs1 | -0.07
CCc1ccccc1Nc1ncnc2c1cnn2-c1ccc(OC)cc1 | -0.22
